Compounds with a hit are over-represented: about 6.5% of the library has one in this group of screens.
Giardia killer: kills Giardia lamblia; Giardia lamblia trophozoite viability; activity change, % at 7.66 µM, hits read low; actives 0.15% (n = 340,000); AID 540267; in the data active = activity change below about -80%; inconclusive = between about -30% and that limit;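 also: parasites exposed to compound for two days anaerobically before the ATP read; % is scaled to controls: 0 for no effect and ±100 for the full control effect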
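Viability, read as ATP luminescence: trophozoites at 100 cells/well, compound added, 48 hrs anaerobic at 37 deg C, then 15-30 min room-temperature development before reading.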
HepG2 tox: counter-screen for TGF-b inhibitors: cytotoxicity in HepG2 cells | Potency, µM (series often up to 46.1 µM), for the others: at the top dose activity change, negative = cytotoxicity, usual class: cytotoxic | AID 588856 | HepG2 CAGA-GFP viability, ATP luminescence, 18 h | actives 0.76% (n = 410,000); also: potency is read from the fitted curve at half-maximal effect
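CellTiter-Glo luminescence gave cytotoxicity after 18 hours at 37 degrees C. The cells were HepG2 CAGA-GFP in 1% FBS DMEM, stimulated with 500 pg/mL TGF-beta after compound addition. %Activity was normalised to no-cell wells (complete cell-killing) and DMSO (no toxicity), and curves were fitted and classified.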
TGFb SMAD3 inh: blocks TGF-b signaling; HepG2 CAGA-GFP TGF-b/SMAD3 reporter, GFP fluorescence, 18 h; TGF-beta stimulated, 500 pg/mL final; Potency, µM (top dose mostly 46.1 µM), for inactives: top-dose activity, negative = inhibition, most hits filed as inhibitors; actives 1.2% (n = 410,000); AID 588855; also: potency is read from the fitted curve at half-maximal effect; % is scaled to controls: 0 for no effect and ±100 for the full control effect; nearly all actives have a fitted effect of over 65% in size
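Inhibition of TGF-beta-driven CAGA-GFP reporter expression in HEPG2 cells is measured by cellular GFP fluorescence after 18 h stimulation with 500 pg/mL recombinant TGF-beta in 1% FBS medium at 37 degrees C.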
IL1B secr inh: inhibitors of inflammasome signaling (IL-1 beta secretion); THP-1 LPS/ATP IL-1B secretion, AlphaLISA, 16 h; hits give low values; AID 743279; activity change, % at 57.5 µM; actives 4.7% (n = 360,000); in the data active = activity change below about -50%; inconclusive = mostly about -30% to -49%; also: % is scaled to controls: 0 for no effect and ±100 for the full control effect
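THP-1 cells pretreated 1 hr with compounds (up to 57.5 uM final), then stimulated with LPS (250 ng/mL final) plus ATP (1.25 mM final); secreted IL-1B measured by AlphaLISA after 16 hr, decreased signal indicating inhibition.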
HT1080 IDH1KD tx: HT-1080 IDH1 knockdown cell toxicity (counter line); HT-1080 IDH1 knockdown viability, ATP luminescence, 48 h; Potency, µM (top dose mostly 46.1 µM), inactives show at the highest dose activity, negative = toxicity, actives largely listed as cytotoxic; actives 2% (n = 360,000);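 also: potency is read from the fitted curve at half-maximal effect; 0% = DMSO wells and -100% = cell-free medium wells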
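Using the IDH1-knockdown HT-1080 line run in the same batch and compound series as the NT line, viability after 48 h at 37 °C was determined by CellTiter-Glo luminescence and expressed as % activity.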
HT1080-NT tox: kills 2HG-producing HT-1080-NT fibrosarcoma cells; HT-1080-NT fibrosarcoma viability, CellTiter-Glo ATP luminescence, 48 h; Potency, µM (top dose mostly 46.1 µM), inactives show top-dose activity, negative = less viability, actives largely listed as cytotoxic; actives 1.6% (n = 360,000); AID 686970;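 also: NT is the 2HG producing partner of a matched IDH1 knockdown line; potency is read from the fitted curve at half-maximal effect; 0% = DMSO-treated cells and -100% = media-only wells without cells; nearly all actives have a fitted effect of over 55% in size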
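Viability by CellTiter-Glo luminescence after 48 h compound exposure at 37C of HT-1080-NT cells (750/well, RPMI, 5% FBS). % activity scaled between DMSO wells and medium-only wells, then curve-fitted and categorized by curve class.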
Starred values were filed as active, the others as inactive; ? = inconclusive; nt = not tested or not shown; ! = a repeat was not active; [ ] = remark or other dose. Unless noted, calls follow the shape of the dose curve; as a rule, active = well fitted curve in the direction sought with a large enough effect; inconclusive = small, poorly fitted or top-dose-only effect, or another doubt; inactive = no such curve, though single readings can be large; an effect the other way counts as inactive or inconclusive.

SMILES	Giardia killer	HepG2 tox	TGFb SMAD3 inh	IL1B secr inh	HT1080 IDH1KD tx	HT1080-NT tox
O=c1c2ccccc2nc(/C=C/c2cc(Br)ccc2O)n1CCO	5.7	12.6µM*	?	-97.7*	-17.5%	-13.2%
Cc1cccn2c(=O)c3cc(C(=O)NC4CCCC4)c(=N)n(Cc4ccc(F)cc4)c3nc12	-14.0	-2.7%	7.8%	15.9	21.5%	7.0%
CC(=O)N/C(=C\c1cccc([N+](=O)[O-])c1)C(=O)NC(C)C	-4.7	-2.4%	4.2%	-9.5	1.6%	4.3%
CC(C)(C)OC(=O)N1CCC(c2cc(-c3cccs3)n[nH]2)CC1	-16.8	-19.6%	-22.3%	-75.8*	-27.1%	-16.6%
COc1ccc(C(=O)/C=C/Sc2nc3ccccc3o2)cc1	8.0	17.8µM*	10µM*	-94.8*	3.26µM*	?
O=C(c1ccco1)N1CCN(c2c([N+](=O)[O-])nn(-c3cccc(Cl)c3)[n+]2[O-])CC1	-86.6*	-20.5%	?	40.8	13.2%	-2.0%
CCNC(=S)N1CCc2cc(OC)c(OC)cc2C1COc1ccc(F)cc1 (configuration not stated)	13.3	1.8%	7.5%	-61.1*	-14.8%	-13.9%
Cc1ccc(N2C(N)=C(C#N)C(c3ccsc3)C3=C2CC(C)(C)CC3=O)cc1 (configuration not stated)	-2.7	-23.8%	-6.3%	-55.0*	-12.3%	-19.7%
COc1cc(CN2CCN(Cc3cccc(OC)c3OC)CC2)cc(OC)c1	6.6	3.0%	18.1%	18.2	8.0%	6.4%
O=C(NCCC(=O)N1CCN(S(=O)(=O)c2ccccc2)CC1)c1ccc(Br)cc1	-0.1	0.0%	-2.3%	0.6	-1.1%	-3.3%
O=C(N/C(=C/c1ccc(Cl)cc1)c1nc2ccccc2[nH]1)c1ccco1	4.1	-11.8%	?	-28.4	5.2%	0.8%
CCOC(=O)c1cnc2c(C)cc(C)cc2c1NCCN1CCOCC1	nt	-4.0%	-3.2%	nt	nt	nt
O=C(Nc1ccccc1)c1cc(N2CCOCC2)nc2ccccc12	5.2	1.9%	-20.9%	-5.3	-7.8%	-13.6%
Cc1ccc(N=C2NC(=O)/C(=C/c3cccn3C)S2)cc1	-15.8	5.8%	-2.6%	40.6	10.3µM*	-29.4%
C=CCn1cc(/C=N/Nc2nc3ccccc3[nH]2)c2ccccc21	21.7	0.5%	?	-94.8*	16.4µM*	20.6µM*
COc1ccc(C(C(=O)NC(C)(C)C)N(CCc2ccccc2)C(=O)CCC(=O)Nc2cc(C)on2)cc1 (configuration not stated)	1.4	-14.3%	-5.3%	-57.2*	-8.4%	-4.6%
COc1ccccc1OCCCN1CCC(C(O)(c2ccccc2)c2ccccc2)CC1	nt	nt	nt	-54.2*	16.4µM*	20.6µM*
CC(=O)NC(c1ccccc1)c1nc(-c2ccc(F)c(Cl)c2)cs1 (configuration not stated)	nt	-10.9%	6.2%	-13.9	-4.4%	-8.4%
Cc1ccc(-n2ncc(Br)c(Br)c2=O)cc1	11.1	-109.9%	3.16µM*	-99.1*	5.17µM*	4.61µM*
CN(CCOCCOc1ccc(Cl)cc1Br)Cc1ccccc1	15.2	-15.4%	2.3%	-79.8*	?	?
COc1ccc2c(c1)C(C)=CC(C)(C)N2S(=O)(=O)c1ccc(Br)cc1	7.5	-17.0%	?	82.3	2.31µM*	3.26µM*
CCOC(=O)N1CCN(S(=O)(=O)c2ccc(OCC)c3ccccc23)CC1	15.5	-22.3%	?	-79.7*	?	-6.7%
C/C(=N\Nc1cc(Cl)nc(C)n1)c1ccccc1	4.3	-15.6%	-2.4%	-15.7	0.5%	4.3%
CCCOc1ncnc2c1[nH]c1ccc(OC)cc12	-20.1	122.0%	0.0%	1.5	-9.7%	-18.1%
COc1ccc(OCc2nnc(SCC(=O)N3C(C)CCCC3C)o2)cc1 (configuration not stated)	-10.8	2.4%	0.9%	33.8	-7.7%	7.4%
SMILES	Giardia killer	HepG2 tox	TGFb SMAD3 inh	IL1B secr inh	HT1080 IDH1KD tx	HT1080-NT tox
CCCOc1ccc(CCC(=O)N/N=C/c2ccc([N+](=O)[O-])o2)cc1	-88.0*	-131.3%	?	-3.2	-19.2%	-18.6%
CCN(CC)c1nc(C(N)=O)cc(-c2ccccc2)n1	-2.1	-32.8%	-10.0%	-72.9*	?	-23.5%
CCS(=O)(=O)Nc1cccc(C2=NN(C(=O)c3ccco3)C(c3ccco3)C2)c1 (configuration not stated)	7.8	-21.2%	-4.8%	-21.9	?	?
CCCOCCOC(=O)c1[nH]c2c(c1C)C(=O)CC(c1cc(OC)ccc1OC)C2 (configuration not stated)	5.5	-0.6%	-13.0%	-72.0*	4.11µM*	5.8µM*
O=S(=O)(O)Sc1ccccc1	nt	-10.2%	-10.0%	-98.6*	?	-11.2%
Cc1ccc(N=C2NC(=O)/C(=C/c3cccn3C)S2)cc1C	-21.6	-2.1%	2.5%	19.7	-20.4%	-0.8%
Nc1ccc2c(c1)C(=NO)c1cc([N+](=O)[O-])ccc1-2	9.0	8.2%	?	-73.4*	?	-16.4%
CC(C)(C)c1ccc(C(=O)N2CCC(=O)N(C(COCc3ccccc3)Cc3ccccc3)CC2)cc1 (configuration not stated)	9.5	-61.1%	?	-29.3	-12.8%	?
CCOC(=O)C1CCN(C(=O)c2cc3cc4ccc(C)cc4nc3o2)CC1	10.4	4.8%	0.7%	13.7	5.9%	-1.5%
O=C(Nc1nnc(-c2ccccc2Cl)o1)c1ccco1	9.9	-6.2%	17.4%	-0.6	?	8.91µM*
Cc1cc(C)cc(NC(=O)CCC(=O)N2CCSc3ccccc32)c1	3.0	-0.6%	11.2µM*!	3.4	0.3%	-1.2%
COc1ccc(C2=NOC(COc3ccc([N+](=O)[O-])cc3)C2)cc1 (configuration not stated)	42.3	4.7%	-19.9%	-21.7	-2.9%	1.2%
CCc1nc2ccc(C(=O)Nc3cccc(OCC(=O)N(C)C)c3)cn2c1N(C)Cc1cc2ccccc2s1	nt	-63.6%	?	-17.0	?	?
CC(C)Oc1ccc(CNC(=O)CC(c2ccccc2)c2cc(Cl)ccc2O)cc1 (configuration not stated)	-5.7	15.8µM*	?	?	?	?
Cc1cc(N2CCCC2=O)cc(C)c1S(=O)(=O)NCCOc1ccc(C(C)(C)C)cc1	-6.5	-14.2%	-4.8%	-54.4*	?	?
CCn1cc(C(=O)N[C@@H](CC(C)C)C(=O)NCCCn2ccnc2)c(=O)c2cc3c(cc21)OCO3	-13.2	3.7%	?	1.8	-7.7%	-0.7%
COC(=O)c1ccc(NC(=O)CN2CCCC2)cc1	5.8	0.1%	14.0%	-13.2	0.5%	-1.1%
CC(=O)NS(=O)(=O)c1ccc(NC(=O)C(Sc2ccccc2)c2ccccc2)cc1 (configuration not stated)	-13.6	9.4%	2.8%	37.4	4.5%	10.3%
CC1CN(C(=O)c2ccc(-c3cccc(C(F)(F)F)c3)o2)CC(C)O1 (configuration not stated)	-4.5	11.9%	1.3%	-56.2*	-10.4%	8.6%
COc1ccccc1N1CCN(c2nc(C)nc3c2oc2ccccc23)CC1	20.6	-52.0%	?	-10.0	1.26µM*	1.12µM*
